# Source: PubChem
# This is a sample that favours compounds with a hit; in the whole collection about 19% have one here.
# Pf growth 96h = inhibits malaria parasite growth, 96 h | P. falciparum luciferase reporter growth, 96 h | Potency, µM (series often up to 28.7 µM), for the others: at the highest dose activity change, negative = inhibition, usual class: inhibitors | actives 6.9% (n = 320,000); also: potency is read from the fitted curve at half-maximal effect; % is scaled to controls: 0 for no effect and ±100 for the full control effect
#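 Luminescence readout: decreased luciferase signal marks inhibited growth of reporter-expressing P. falciparum in infected red cells (2% hematocrit, 0.05% parasitemia final), exposed to compound two generations (96 h, 37 C, 5% CO2).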
# Cycloheximide cs = affects cycloheximide protein synthesis inhibition readout, counter-screen; cell reporter, cycloheximide protein synthesis inhibition counterscreen; max response, %; actives 12% (n = 300,000); in the data active = max response mostly above about 13%, no sharp cut-off; inactive = mostly below about 14%; also: read at 38.3 µM for the half of the compounds with a filed dose; 0% is about no effect
# Shiga toxin inh = inhibitors of Shiga toxin in Vero cells; Vero cells, Shiga toxin protein synthesis inhibition reporter; inhibition, % at 38.7 µM; actives 9.2% (n = 290,000); in the data active = inhibition mostly above about 28%, no sharp cut-off; inactive = mostly below about 43%; also: 0% is about no effect
# LASV entry inh = blocks Lassa virus binding to or entry into cells | Lassa virus pseudotype entry inhibition, cell reporter | Potency, µM (series often up to 37.9 µM), for the others: top-dose activity change, negative = inhibition, most hits filed as inhibitors | actives 1.2% (n = 300,000); calls by dose curve; tested in HEK293 cells; also: potency is read from the fitted curve at half-maximal effect; % is scaled to controls: 0 for no effect and ±100 for the full control effect; nearly all actives have a fitted effect of over 50% in size
# Marburg entry inh = blocks Marburg virus binding to or entry into cells; Marburg virus pseudotyped entry inhibition, cell reporter; Potency, µM (highest dose often 37.8 µM), without a hit: top-dose activity change, negative = inhibition, usual class: inhibitors; actives 1.8% (n = 300,000); AID 540276; calls by dose curve; tested in HEK293 cells; also: potency is read from the fitted curve at half-maximal effect; % is scaled to controls: 0 for no effect and ±100 for the full control effect
# Pf growth 48h = P. falciparum growth inhibition at 48 hours (one generation); Potency, µM (series often up to 28.7 µM), for inactives: top-dose activity change, negative = inhibition, hits mostly inhibitors; actives 5.9% (n = 310,000); AID 504832; P. falciparum luciferase growth in erythrocytes, 48 h; also: potency is read from the fitted curve at half-maximal effect; % is scaled to controls: 0 for no effect and ±100 for the full control effect
#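 In quantitative HTS format, infected erythrocytes bearing luciferase-reporter parasites were treated for a single generation at 37 C. Luminescence after adding detection reagent served as the growth measure.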
# The depositor's hits bear a star; ? = inconclusive; nt = no result shown; [ ] = dose if it differs, or a comment. Unless noted, calls follow the shape of the dose curve; as a rule, active = well fitted inhibition curve with a large enough effect; inconclusive = small, poorly fitted or top-dose-only effect, or another doubt; inactive = no such curve, though single readings can be large or run the other way.
SMILES,Pf growth 96h,Cycloheximide cs,Shiga toxin inh,LASV entry inh,Marburg entry inh,Pf growth 48h
Cc1ccc(C(=O)N/N=C\c2cccn2C)cn1,?,21.1,23.0,?,?,?
C=CCNC(=O)c1onc(CSc2cc(C)cc(C)c2)c1C(=O)NCC=C,?,-2.0,-6.7,nt,nt,?
O=C(COc1ccc(C(=O)NCCc2ccccc2)cc1)Nc1ccccc1,4.15µM*,-2.2,-7.6,0.6%,0.3%,6.7%
CCOC(=O)c1cn2nc(Oc3ccc(NC(C)=O)cc3)ccc2n1,13.7%,25.3*,58.7*,19.7%[46.1 µM],?,0.7%
CCCSC1=C(C#N)[C@H](c2ccc(OC)cc2)C2=C(CC(C)(C)CC2=O)N1,nt,nt,nt,nt,-10.0%,nt
Cc1ccccc1N=Nc1c(N)n[nH]c1N,2.94µM*,9.2,8.9,nt,nt,7.1%
CCC(=O)NC(c1cccs1)c1ccc2cccnc2c1O (configuration not stated),?,-0.8,-2.0,nt,nt,2.33µM*
O=C(Nc1ccccn1)c1ccc(Cl)s1,-28.7%,62.2*,99.7*,nt,nt,111.9%
Cn1cc(Br)c(C(=O)Nc2c(F)c(F)c(F)c(F)c2F)n1,-8.9%,-3.6,-4.3,20.3%,?,-3.4%
COc1cccc(NC(=O)c2cc(Cl)nnc2Cl)c1,?,-2.7,-7.3,?,?,3.7µM*
CC(C)CNC(=O)C(=O)NNC(=O)C1CCCCC1,?,-3.1,-8.3,-1.2%,?,7.8%
Cc1cccc(S(=O)(=O)Nc2nc3ccccc3nc2NCc2ccco2)c1,?,-3.6,-8.1,?,6.7%,5.1%
Cc1ccc(SCCNC(=O)CN2C(=O)c3ccccc3S2(=O)=O)cc1,?,-2.5,8.9,9.4%,2.0%,3.8%
O=C(NCC(c1ccco1)N1CCCC1)c1cn(Cc2ccccc2)nc1-c1ccccc1 (configuration not stated),9.28µM*,nt,nt,-1.5%,?,?
O=C(N=Nc1c(O)[nH]c2ccccc12)c1cc(-c2ccc(F)cc2)n[nH]1,16.0%,5.2,22.4,-0.3%[46.1 µM],1.1%[46.1 µM],26.6%
C=C[C@]1(C)C[C@@H](OC(=O)CSCCN(CC)CC)[C@]2(C)C(C)CC[C@]3(CCC(=O)[C@H]32)[C@@H](C)[C@@H]1O (some centres not stated),2.08µM*,nt,nt,nt,nt,13.1µM*
O=[N+]([O-])c1cccc(N/N=C/c2cc([N+](=O)[O-])ccc2O)c1,2.7%,28.2*,48.6*,?,?,-12.7%
COc1ccc(C(CCNC(C)c2ccccc2)C(C)C)cc1 (configuration not stated),9.28µM*,1.4,-3.9,?,?,9.28µM*
CN1CCN(S(=O)(=O)c2ccccc2)CC1,?,1.7,-23.8,?,0.2%,-2.9%
CCOc1cccc(NC(=O)C2CC(=O)N(C)C(=Nc3cccc(F)c3)S2)c1 (configuration not stated),?,1.4,14.9,?,-29.9%,?
Fc1ccc(Nc2nc3nonc3nc2Nc2cccc(C(F)(F)F)c2)cc1,nt,nt,nt,?,2.24µM*,nt
CC(=O)N1CC2(c3ccccc3)CN(C(C)=O)CC(c3ccccc3)(C1)C2=O,27.3%,-0.8,5.5,-3.0%[46.1 µM],-4.7%[46.1 µM],-10.8%
COc1ccccc1C(=O)Nc1c[nH]c(=O)[nH]c1=O,?,-2.6,12.8,nt,nt,20.2%
NC(N)=NC(N)=Nc1ccc(SC(F)(F)F)cc1,3.29µM*,-4.1,-8.1,0.9%,?,14.7µM*
Cc1nn(C)c(NC(=O)c2ccccc2Cl)c1Cl,18.5%,-0.4,16.7,nt,1.2%,41.3%
SMILES,Pf growth 96h,Cycloheximide cs,Shiga toxin inh,LASV entry inh,Marburg entry inh,Pf growth 48h
CCC(C)Nc1nc2c(c(=O)[nH]c(=O)n2C)n1CCOc1ccccc1 (configuration not stated),?,-7.9,-0.8,nt,nt,?
Cc1cccc(C(=O)NCC(c2cccs2)N2CCOCC2)c1 (configuration not stated),-2.5%,nt,nt,-2.3%,-7.3%,-12.6%
Cc1ccc([C@@H]2CC=C(C(=O)O)CN2S(=O)(=O)c2ccccc2C)cc1,82.4%,nt,nt,nt,nt,?
CCn1c(=NC(=O)C2COc3ccccc3O2)sc2c(OC)ccc(OC)c21 (configuration not stated),-13.1%,-3.6,8.9,nt,nt,-21.8%
O=C(C#Cc1ccccc1)Nc1ccc(F)cc1,?,34.3*,32.4*,?,?,?
Cc1ccc2[nH]c3c(c2c1)CN(C(=O)CN1CCCCC1)CC3,-3.5%,-2.9,2.7,nt,nt,?
O=C(Nc1sc2c(c1C(=O)O)CCCCC2)c1cccs1,403.4%,66.0*,128.6*,nt,nt,227.7%
COc1ccc(NC(=O)COC(=O)c2cc(C)oc2C)cc1OC,-3.5%,nt,nt,nt,nt,-19.2%
Cc1ccc2nc3sc(C(=O)NCCCN(C)c4ccccc4)cc3cc2c1,nt,nt,nt,22.9%[46.1 µM],nt,nt
COc1ccc(-c2cn(Cc3ccc(C(=O)NCc4ccc(C)cc4)cc3)c(C(C)N)n2)cc1 (configuration not stated),?,nt,nt,nt,nt,11.7µM*
COCCNC(=O)C(NC(=O)C1CCCCC1)C(C)C (configuration not stated),0.738µM*,-5.6,14.0,-9.2%[46.1 µM],5.3%[46.1 µM],12.6%
Cc1cc(S(=O)(=O)NCC(c2ccc3c(c2)OCO3)N2CCOCC2)ccc1F (configuration not stated),14.7µM*,nt,nt,nt,nt,?
COc1ccc(NC(=O)c2nnn(CC(=O)Nc3ccc4c(c3)OCO4)c2N)cc1OC,?,3.2,3.0,-8.8%[46.1 µM],5.4%[46.1 µM],31.1%
Cc1nn(-c2ccc(N3CCCCC3)nn2)c(C)c1CCC(=O)Nc1cccc(F)c1,?,44.3*,83.7*,?,nt,83.7%
CCc1ccccc1NC(=O)c1cnn(-c2ccccc2)c1C,?,16.2*,35.9*,?,?,-0.1%
Cc1cc(Sc2nnc(/N=C/N(C)C)s2)c2ccccc2n1,?,-1.1,-14.7,nt,nt,?
Cc1ccc2oc(-c3ccc(NC(=O)c4ccncc4)cc3O)nc2c1,13.3%,28.6*,44.4*,13.7%,?,50.8%
COc1ccc(S(=O)(=O)CC(=O)c2cc3cccc(C)c3oc2=O)cc1,-21.2%,6.9,-2.7,nt,nt,?
O=C(Oc1cccc(-n2cnnn2)c1)C1CCCCC1,?,-3.7,-24.8,2.4%,-18.8%,8.7%
CCOc1cc(/C=N/NC(=O)c2ccncc2)ccc1OC(=O)c1ccc([N+](=O)[O-])cc1,38.4%,-4.5,-19.5,16.2%,-2.1%,6.1%
CC(C)C(=O)Nc1nnc(CCN2CCCCC2)s1,20.7%,4.2,17.8,18.4%,-0.3%,nt
Cc1cc(C)c2nc(NNC(=O)c3ccc(S(=O)(=O)N4CCc5ccccc5C4)cc3)sc2c1,3.7µM*,1.5,19.9,16.4µM*,?,2.33µM*
COc1ccccc1/C=N/OC(=O)c1ccc(C)cc1,20.6%,11.3*,15.7,?,?,0.0%
OCCOc1ccc(CN2CCN(CCCc3ccccc3)C(CCO)C2)cc1 (configuration not stated),18.9%,-2.9,7.1,nt,nt,-10.4%
Cc1cc(C)nc(-n2nc(C)cc2NC(=O)CNC(C)c2ccccc2)n1 (configuration not stated),-7.3%,-2.3,-22.4,12.8%,27.4%,?
Cc1ccc(-c2noc(CCC(=O)NC3CC3)n2)cc1,24.5%,19.8*,42.5,-19.3%,10.1%[46.1 µM],37.6%
CN(C)c1ccc(N/C=C/C(=O)C(C)(C)C)cc1,nt,60.4,148.2*,?,17.2%,2.33µM*
